Source: PubChem
Rows were chosen to be rich in hits. Some 2.8% of all compounds tested hit in one or more screens of this group.
HTT ATP protect: Huntington cell model cytoprotection by ATP luminescence | PC12 HTT-Q103 induced, cytoprotection, ATP luminescence, 40 h | Potency, µM (highest dose often 56.4 µM), for inactives: cytoprotection (ATP increase), hits mostly activators | 230,000 compounds, 0.14% hits; also: % of control where 0% means no effect; nearly all actives have a fitted effect of over 45% in size
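Compounds were screened for protection of PC12 cells against cell death after tebufenozide induction (100 nM final) of mutant Huntingtin exon 1 (Q103) fused to GFP.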
ATXN2 expr inh: inhibitors of ATXN2 expression | Potency, µM (highest dose often 57 µM), inactives show at the top dose activity change, negative = inhibition, hits mostly inhibitors | HEK-293 ATXN2-luciferase reporter, luminescence, 24 h | 360,000 compounds, 0.72% hits; also: % is scaled to controls: 0 for no effect and ±100 for the full control effect; nearly all actives have a fitted effect of over 55% in size
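ATXN2-luciferase reporter cells (luciferase flanked by upstream and downstream ATXN2 gene portions) were treated 24 h at 37 °C with compounds at up to 57 uM. SteadyGlo luminescence gave expression; GF-AFC fluorescence gave viability.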
HttQ103 aggreg: mutant huntingtin aggregation inhibition. PC12 HttQ103-GFP aggregates, Acumen cytometry, 40 h. Potency, µM (highest dose often 46.1 µM), for the others: at the highest dose activity change, negative = inhibition, usual class: inhibitors. 220,000 compounds, 1.1% hits; also: % is scaled to controls: 0 for no effect and ±100 for the full control effect; nearly all actives have a fitted effect of over 60% in size
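Aggregate formation scored by laser-scanning cytometer (488 excitation, 500–530 emission) in lysed PC12 cells expressing Q103-GFP after 100 nM tebufenozide induction; library tested in dose series, with ATPLite reagent added in the multiplex.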
TGFb SMAD3 inh: inhibitors of TGF-b signaling; Potency, µM (series often up to 46.1 µM), without a hit: top-dose activity, negative = inhibition, usual class: inhibitors; 410,000 compounds, 1.2% hits; HepG2 CAGA-GFP TGF-b/SMAD3 reporter, GFP fluorescence, 18 h; TGF-beta stimulated, 500 pg/mL final; also: % is scaled to controls: 0 for no effect and ±100 for the full control effect; nearly all actives have a fitted effect of over 65% in size
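TGF-beta reporter screen: HEPG2 CAGA-GFP, 1% FBS, 500 pg/mL TGF-beta final, 18 h; per-cell GFP summed per well; curves fitted and categorized by class.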
S2 tox: reduces viability in counter-screen for ATXN expression inhibitors; 400,000 compounds, 0.49% hits; AID 651635; S2 cells (HEK-293 line with an ATXN2-luciferase reporter) viability, CellTiter-Fluor protease fluorescence, 24 h; Potency, µM (doses to about 56.7 µM), actives largely listed as cytotoxic; also: nearly all actives have a fitted effect of over 40% in size
HepG2 tox-1: counter-screen for TGF-b inhibitors: cytotoxicity in HepG2 cells | HepG2 CAGA-GFP viability, ATP luminescence, 18 h | Potency, µM (series often up to 46.1 µM), for the others: at the highest dose activity change, negative = cytotoxicity, most hits filed as cytotoxic | 410,000 compounds, 0.76% hits
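HepG2 CAGA-GFP cells (1000/well, DMEM with 1% FBS) received compound, then TGF-beta at 500 pg/mL final, and were incubated 18 hours at 37 degrees C. Viability was read by CellTiter-Glo luminescence. Media-only wells were set as complete cell-killing and DMSO as no toxicity.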
TGFb CAGA inh: confirmation of TGF-b signaling inhibitors in HepG2 reporter cells. HepG2 CAGA-GFP TGF-b reporter, GFP fluorescence, 18 h; cells stimulated with TGF-beta, 500 pg/mL. Potency, µM (top dose mostly 46.1 µM), for inactives: top-dose activity, negative = inhibition, most hits filed as inhibitors. shares compounds with TGFb SMAD3 inh. 1,600 compounds, 63% hits; also: % is scaled to controls: 0 for no effect and ±100 for the full control effect; nearly all actives have a fitted effect of over 65% in size
HepG2 tox-2: HepG2 cytotoxicity, TGF-b inhibitor counterscreen. shares compounds with TGFb SMAD3 inh. HepG2 CAGA-GFP viability, ATP luminescence, 18 h; cells stimulated with TGF-beta, 500 pg/mL. Potency, µM (titrated, usually from 46.1 µM), inactives show at the highest dose activity, negative = cytotoxicity, hits mostly inhibitors. 1,600 compounds, 27% hits. AID 720535; also: % is scaled to controls: 0 for no effect and ±100 for the full control effect; nearly all actives have a fitted effect of over 70% in size
TGFb CCL64 inh: orthogonal confirmation of TGF-b inhibitors in CCL64 cells. shares compounds with TGFb SMAD3 inh. CCL64 CAGA-GFP reporter, TGF-b stimulated, GFP fluorescence, 18 h. Potency, µM (series often up to 46.1 µM), inactives show at the highest dose activity, negative = inhibition, hits mostly inhibitors. 1,600 compounds, 41% hits. AID 720536; also: nearly all actives have a fitted effect of over 65% in size
COP TGFb inh: validation of TGF-b inhibitors in HepG2 COP promoter reporter | shares compounds with TGFb SMAD3 inh | HepG2 COP-GFP TGF-b reporter, GFP fluorescence, 18 h; cells stimulated by added recombinant TGF-beta | Potency, µM (series often up to 46.1 µM), for inactives: top-dose activity, negative = inhibition, hits mostly inhibitors | 1,600 compounds, 3% hits | AID 720537; also: nearly all actives have a fitted effect of over 70% in size
Numbers without * were called inactive; i = inactive; ? = inconclusive; . = no result shown; [ ] = another dose, or the depositor's remark. Calls follow the shape of the dose curve; as a rule, active = well fitted curve in the direction sought with a large enough effect; inconclusive = small, poorly fitted or top-dose-only effect, or another doubt; inactive = no such curve, though single readings can be large; an effect the other way counts as inactive or inconclusive. Potency is read from the fitted curve at half-maximal effect.

SMILES	HTT ATP protect	ATXN2 expr inh	HttQ103 aggreg	TGFb SMAD3 inh	S2 tox	HepG2 tox-1	TGFb CAGA inh	HepG2 tox-2	TGFb CCL64 inh	COP TGFb inh
C/C(=N\Nc1nc(-c2ccc(C)cc2)nc2ccccc12)c1ccc([N+](=O)[O-])cc1	-12.7%	.	-10.9%	.	.	.	.	.	.	.
CC[N+](C)(C)c1ccc(/C=C/c2ccncc2)cc1	.	.	.	34.7%	.	-15.9%	.	.	.	.
COc1ccc(/C=C/C(=O)c2cc(F)ccc2OC(=O)c2ccccc2)cc1OC	.	-7.6%	.	8.91µM*	?	-55.8%	?	-2.2%	?	0.0%
COCc1c(C(=O)NC2CCCC2)cnn1-c1nccc(-c2cccs2)n1	.	.	.	.	i	.	.	.	.	.
COC(=O)CN1C(=O)C(O)(CC(=O)c2cccc(Br)c2)c2ccccc21 (stereo unspecified)	-14.0%	-17.8%	-4.3%	-13.1%	i	-58.1%	.	.	.	.
COC(=O)c1[nH]c2c(c1C)C(=O)CC(c1cc(OC)c(OC)c(OC)c1)C2 (stereo unspecified)	.	.	.	4.8%	i	3.2%	.	.	.	.
COc1ccc2[nH]cc(CCNc3nc(-c4ccc(N(C)C)cc4)nc4ccccc34)c2c1	-83.3%	.	.	.	.	.	.	.	.	.
Cc1cc(NCc2ccccc2)n2ncc(-c3ccccc3)c2n1	.	181.1%	.	19.7%	i	2.9%	.	.	.	.
NC(Cc1ccc(F)cc1)c1csc(Nc2ccc(C(F)(F)F)cn2)n1 (stereo unspecified)	.	?	.	10µM*	.	-111.1%	?	?	?	-26.6%
Cc1noc(C)c1COc1ccccc1C(=O)N(C)Cc1ccc(C(C)(C)C)cc1	.	.	.	11.2µM*	i	-26.5%	16.4µM*	?	?	43.9%
COc1ccc2nc(NC(=O)CN3C(=O)NC4(CCCC4)C3=O)sc2c1	.	22.5%	.	-21.3%	?	-26.8%	.	.	.	.
COc1ccc(Nc2nc(-c3ccc(C)cc3)nc3ccccc23)c(OC)c1	.	.	.	?	.	-31.4%	.	.	.	.
Cc1cccc(N2CCN(C(=O)CCCSc3nc4ccccc4[nH]3)CC2)c1C	-48.8%	-21.8%	?	?	i	-34.3%	?	?	13µM*	40.6%
Cc1cc(C(=O)COC(=O)c2ccc3c(c2)OCO3)c(C)n1Cc1cccs1	-29.1%	48.9%	?	3.3%	i	-20.4%	.	.	.	.
O=C(Nc1ccccc1)Nc1ncc([N+](=O)[O-])s1	13.6%[10 µM]	?	11.2µM*	3.16µM*	22.4µM*	-22.9%	13µM*	?	18.4µM*	87.3%
